In PubChem BioAssay (NCI) one finds growth inhibition data, which are given here for 8 molecules.

The nature of assay [1]: NCI Yeast Anticancer Drug Screen. Data for the rad50 strain (AID 155).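 Further: 0% = growth of vehicle-only cultures of the same strain.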 The settings on record: S. cerevisiae rad50 strain growth inhibition, stronger effect = higher value. A digest of the protocol: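 Compounds were tested on a yeast strain with an engineered DNA damage repair alteration; the reported value is growth inhibition normalised to vehicle treatment.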
Assay [2] can be described thus: NCI Yeast Anticancer Drug Screen. Data for the mec2-1 strain (AID 157). The conditions noted are these: S. cerevisiae mec2-1 strain, stronger effect = higher value. Put shortly: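 Vehicle-treated cultures served as reference for growth inhibition of compound-exposed mec2-1 yeast.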
Assay [3] in a line: NCI Yeast Anticancer Drug Screen. Data for the sgs1 mgt1 strain (AID 161).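 Further: 0% = growth of cultures given vehicle only.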 The settings on record: S. cerevisiae sgs1 mgt1 strain, stronger effect = higher value. A digest of the protocol:
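Test agents were incubated with a DNA-repair-mutant yeast strain. Growth was then read and compared against vehicle-treated controls.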

Assay [4] is described as follows: NCI Yeast Anticancer Drug Screen. Data for the cln2 rad14 strain (AID 165).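 Further: 0% = growth equal to vehicle treated cultures.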 The settings on record: S. cerevisiae cln2 rad14 strain, stronger effect = higher value. A digest of the protocol: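 Each compound was tested on cln2 rad14 yeast. Inhibition of growth was calculated against vehicle-exposed controls.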
Assay [5] in a line: NCI Yeast Anticancer Drug Screen. Data for the bub3 strain (AID 167). The settings on record: S. cerevisiae bub3 mutant strain, stronger effect = higher value. A digest of the protocol:
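Growth of a checkpoint-deficient yeast mutant is measured after compound exposure. Values represent inhibition relative to vehicle.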

Assay [6] is described as follows: NCI Yeast Anticancer Drug Screen. Data for the mlh1 rad18 strain (AID 175). The settings on record: S. cerevisiae mlh1 rad18 strain growth inhibition, stronger effect = higher value. Put shortly: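 Vehicle-treated cultures served as the reference for growth inhibition in a yeast strain carrying DNA damage repair alterations exposed to each compound.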
Setting [7] is: at 5.0 µM (retest, dose inferred, filed as 0.5).
Where [8] appears, read: at 50.0 µM (retest, dose inferred, filed as 5.0).

“And” between values parts separate entries of the source, which are not always exact repeats. Equal entries are not always repeated. About 79,000 compounds went through this panel and 15% of them were active in at least one assay; those are over-represented in the sample as a whole. More than one record can exist for a structure, and the calls need not agree. The source made the active and inactive calls. No stated cut-off is given here; in the data, active means growth inhibition above about 70%; inactive means the rest.

With `C=C1C(=O)C23OC2C1CCC(=O)C1(C)CC[C@H](OC(C)=O)C(C)(C)[C@H]1CC3=O` (some centres undefined), the growth inhibition in assay [1] (setting [7]) was 96% (active); in assay [1] (setting [8]), -2% (inactive); in assay [1] (at 50.0 µM), 99.2% (active); in assay [2] (setting [7]), 98% (active); in assay [2] (setting [8]) it was 1% (inactive); in assay [2] (at 50.0 µM), 99.5% (active). The growth inhibition was 98% (active) in assay [3] (setting [7]); 0% (inactive) in assay [3] (setting [8]); 99.5% (active) in assay [3] (at 50.0 µM); 95% (active) in assay [4] (setting [7]); -1% (inactive) in assay [4] (setting [8]); 99% (active) in assay [4] (at 50.0 µM). For the same molecule, the growth inhibition was 98% (active) in assay [5] (setting [7]); -1% (inactive) in assay [5] (setting [8]); 99% (active) in assay [5] (at 50.0 µM); 98% (active) in assay [6] (setting [7]); -1% (inactive) in assay [6] (setting [8]); 99.2% (active) in assay [6] (at 50.0 µM).

Regarding `OC1CCC(O)CC1` (centres undefined), the growth inhibition in assay [1] (setting [7]) was -1% (inactive); in assay [1] (setting [8]) it was 42% (inactive); in assay [1] (at 50.0 µM), 73.8% (active) and 21.8% (inactive); in assay [2] (setting [7]), -3% (inactive); in assay [2] (setting [8]), 3% (inactive); in assay [2] (at 50.0 µM) it was 20.2% (inactive) and -13.1% (inactive). The growth inhibition was 0% (inactive) in assay [3] (setting [7]); 5% (inactive) in assay [3] (setting [8]); 70.2% (active) and -6.75% (inactive) in assay [3] (at 50.0 µM); 2% (inactive) in assay [4] (setting [7]); -3% (inactive) in assay [4] (setting [8]); 8.65% (inactive) and -1.45% (inactive) in assay [4] (at 50.0 µM). For the same molecule, the growth inhibition in assay [5] (setting [7]) was 0% (inactive); in assay [5] (setting [8]), 4% (inactive); in assay [5] (at 50.0 µM), 11% (inactive) and -1.95% (inactive); in assay [6] (setting [7]) it was 0% (inactive); in assay [6] (setting [8]), 10% (inactive); in assay [6] (at 50.0 µM) it was 67.3% (inactive) and 22% (inactive).

Consider `O=C1c2cccc(O)c2C(=O)c2cccc(O)c21`, for which the growth inhibition in assay [1] (setting [7]) is 6% (inactive); in assay [1] (setting [8]) it was 17% (inactive); in assay [1] (at 50.0 µM), 20.7% (inactive) and 33.4% (inactive); in assay [2] (setting [7]), 9% (inactive); in assay [2] (setting [8]), 17% (inactive); in assay [2] (at 50.0 µM) it was 12.1% (inactive) and 22.7% (inactive). Besides, the growth inhibition in assay [3] (setting [7]) was 0% (inactive); in assay [3] (setting [8]) it was 7% (inactive); in assay [3] (at 50.0 µM), 18.1% (inactive) and 82.8% (active); in assay [4] (setting [7]), 4% (inactive); in assay [4] (setting [8]) it was 24% (inactive); in assay [4] (at 50.0 µM), 12.4% (inactive) and -23.5% (inactive). Further, the growth inhibition was 4% (inactive) in assay [5] (setting [7]); 1% (inactive) in assay [5] (setting [8]); 6% (inactive) and 30.1% (inactive) in assay [5] (at 50.0 µM); 7% (inactive) in assay [6] (setting [7]); 39% (inactive) in assay [6] (setting [8]); 6.5% (inactive) and 76.8% (active) in assay [6] (at 50.0 µM).

On to `CC(C)(c1ccc(O)cc1)c1ccc(O)cc1`, for which the growth inhibition in assay [1] (setting [7]) is 5% (inactive); in assay [1] (setting [8]), 59% (inactive) and 83% (active); in assay [1] (at 50.0 µM), 69.5% (inactive) and 77.6% (active); in assay [2] (setting [7]), 10% (inactive) and 3% (inactive); in assay [2] (setting [8]), 34% (inactive) and 51% (inactive); in assay [2] (at 50.0 µM) it was 58.6% (inactive) and 81.8% (active). In addition, the growth inhibition in assay [3] (setting [7]) was -3% (inactive) and 4% (inactive); in assay [3] (setting [8]) it was 75% (active) and 51% (inactive); in assay [3] (at 50.0 µM) it was 78.1% (active) and 64.6% (inactive); in assay [4] (setting [7]) it was 9% (inactive) and 16% (inactive); in assay [4] (setting [8]) it was 39% (inactive) and 78% (active); in assay [4] (at 50.0 µM), 50.4% (inactive) and 71.2% (active). The growth inhibition in assay [5] (setting [7]) was 30% (inactive) and 5% (inactive); in assay [5] (setting [8]), 45% (inactive) and 64% (inactive); in assay [5] (at 50.0 µM), 59.7% (inactive) and 81.1% (active); in assay [6] (setting [7]) it was 6% (inactive) and 4% (inactive); in assay [6] (setting [8]), 64% (inactive) and 68% (inactive); in assay [6] (at 50.0 µM), 76.6% (active) and 87.7% (active).

With `CC(=O)Nc1nc(N)c2ncn(C3OC(C(O)CO)C(O)C3O)c2n1` (centres undefined), the growth inhibition was 0% (inactive) in assay [1] (setting [7]); 1% (inactive) in assay [1] (setting [8]); 1.75% (inactive) and -3.5% (inactive) in assay [1] (at 50.0 µM); 0% (inactive) in assay [2] (setting [7]); 1% (inactive) in assay [2] (setting [8]); 0.35% (inactive) and -7.5% (inactive) in assay [2] (at 50.0 µM). Further, the growth inhibition in assay [3] (setting [7]) was -3% (inactive); in assay [3] (setting [8]), -1% (inactive); in assay [3] (at 50.0 µM), 3% (inactive) and 1.8% (inactive); in assay [4] (setting [7]) it was 1% (inactive); in assay [4] (setting [8]), 0% (inactive); in assay [4] (at 50.0 µM), 53.5% (inactive) and -80% (inactive). In addition, the growth inhibition in assay [5] (setting [7]) was 1% (inactive); in assay [5] (setting [8]), 0% (inactive); in assay [5] (at 50.0 µM) it was -10.2% (inactive) and 10.1% (inactive); in assay [6] (setting [7]), -1% (inactive); in assay [6] (setting [8]), 3% (inactive); in assay [6] (at 50.0 µM) it was 18.9% (inactive) and -12.4% (inactive).

In the case of `Nc1nnc(/C=C/c2ccccc2)o1`, the growth inhibition in assay [1] (setting [7]) is 2% (inactive); in assay [1] (setting [8]), -22% (inactive); in assay [1] (at 50.0 µM), 19.5% (inactive); in assay [2] (setting [7]), 8% (inactive); in assay [2] (setting [8]), -21% (inactive); in assay [2] (at 50.0 µM) it was -21.6% (inactive). Also, the growth inhibition in assay [3] (setting [7]) was -8% (inactive); in assay [3] (setting [8]) it was -9% (inactive); in assay [3] (at 50.0 µM), -4.6% (inactive); in assay [4] (setting [7]) it was 1% (inactive); in assay [4] (setting [8]), -4% (inactive); in assay [4] (at 50.0 µM) it was 42.2% (inactive). For the same molecule, the growth inhibition in assay [5] (setting [7]) was 1% (inactive); in assay [5] (setting [8]) it was -4% (inactive); in assay [5] (at 50.0 µM) it was -1.9% (inactive); in assay [6] (setting [7]) it was 7% (inactive); in assay [6] (setting [8]), 21% (inactive); in assay [6] (at 50.0 µM), -10.2% (inactive).

For `CC12CCC3c4ccc(O)cc4CCC3C1CCC2S` (centres undefined), the growth inhibition was -4% (inactive) in assay [1] (setting [7]); 96% (active) in assay [1] (setting [8]); -7.35% (inactive) and 96.5% (active) in assay [1] (at 50.0 µM); -31% (inactive) in assay [2] (setting [7]); 97% (active) in assay [2] (setting [8]); -1.65% (inactive) and 49.3% (inactive) in assay [2] (at 50.0 µM). Further, the growth inhibition in assay [3] (setting [7]) is -19% (inactive); in assay [3] (setting [8]) it was 97% (active); in assay [3] (at 50.0 µM) it was -2.95% (inactive) and 52.2% (inactive); in assay [4] (setting [7]), -3% (inactive); in assay [4] (setting [8]), 96% (active); in assay [4] (at 50.0 µM) it was -5.3% (inactive) and 94.8% (active). Moreover, the growth inhibition in assay [5] (setting [7]) is -9% (inactive); in assay [5] (setting [8]), 97% (active); in assay [5] (at 50.0 µM), 0.75% (inactive) and 98.1% (active); in assay [6] (setting [7]), -26% (inactive); in assay [6] (setting [8]) it was 95% (active); in assay [6] (at 50.0 µM), -2.3% (inactive) and 96.3% (active).

In the case of `CC(CCc1nc2ccccc2s1)(c1ccc(O)cc1)c1ccc(O)cc1`, the growth inhibition is 27% (inactive) in assay [1] (setting [7]); 99% (active) in assay [1] (setting [8]); 99.5% (active) in assay [1] (at 50.0 µM); -5% (inactive) in assay [2] (setting [7]); 100% (active) in assay [2] (setting [8]); 99.7% (active) in assay [2] (at 50.0 µM). The growth inhibition is 15% (inactive) in assay [3] (setting [7]); 100% (active) in assay [3] (setting [8]); 99.3% (active) in assay [3] (at 50.0 µM); 6% (inactive) in assay [4] (setting [7]); 99% (active) in assay [4] (setting [8]); 98.3% (active) in assay [4] (at 50.0 µM). Further, the growth inhibition was -12% (inactive) in assay [5] (setting [7]); 99% (active) in assay [5] (setting [8]); 99.2% (active) in assay [5] (at 50.0 µM); 11% (inactive) in assay [6] (setting [7]); 100% (active) in assay [6] (setting [8]); 99.2% (active) in assay [6] (at 50.0 µM).
